Consider 7 molecules from PubChem BioAssay (Tox21).

Assay [1] concerns the target Thyrotropin receptor (Homo sapiens) (UniProt P16473). The assay can be described thus: qHTS assay to identify small molecule agonists of the thyroid stimulating hormone receptor (TSHR) signaling pathway (AID 1224843; calls by dose curve; note: nearly all actives have a fitted effect of over 45% in size). An outline of the steps:
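Agonist-mode screen: TSHR HEK293 cells received test chemicals for half an hour at room temperature, then HTRF cAMP detection reagents for one hour prior to fluorescence measurement. Each chemical ran as a 15-concentration series, triplicated.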
(Quantitative high-throughput screening tests each substance at several concentrations.)

Assay [2] is described as follows: qHTS assay to identify small molecule agonists of the hypoxia (HIF-1) signaling pathway - cell viability counter screen (AID 1224844; calls by dose curve; note: nearly all actives have a fitted effect of over 50% in size). An outline of the steps:
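Same wells as the HIF-1 reporter screen; ME-180 cells carrying HRE-bla, 17 hr treatment at 37C; CellTiter-Glo luminescence read after 30 min at room temperature.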

A short description of assay [3]: qHTS assay to identify small molecule agonists of H2AX (AID 1224845; active = well fitted activation curve with a large enough effect in the signal ratio in the repeat runs, not every such curve was filed as active; the % refers to the signal ratio; note: potency is the fitted concentration of half-maximal effect). An outline of the steps: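 Wild-type CHO-K1 cells, plated overnight, exposed 3hr at 37C to 15 concentrations (0.76% DMSO final). Lysed, then HTRF anti-pH2AX (S139) cryptate and anti-H2AX-d2 antibodies, 24 hr room temperature; 665/620 nm emission read.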
A short description of assay [4]: qHTS assay to identify small molecule agonists of the hypoxia (HIF-1) signaling pathway (AID 1224846; active = well fitted activation curve with a large enough effect in the signal ratio in the repeat runs, not every such curve was filed as active; the % refers to the signal ratio). An outline of the steps: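 In ME-180 cells bearing an HRE-bla construct, 17 h treatment with DMSO-dissolved compounds at 37C was followed by CCF4-AM loading to quantify reporter induction.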
A short description of assay [5]: qHTS assay to identify small molecule agonists of H2AX - cell viability counter screen (AID 1224847; calls by dose curve; note: top concentration of the series differs between compounds; nearly all actives have a fitted effect of over 30% in size). In outline:
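CHO-K1 cells plated overnight at 37C, then exposed 3 h at 37C to compounds at 15 concentrations (0.76% DMSO final). Viability by CellTiter-Glo luminescence after 30 min at room temperature.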

Assay [6] is described as follows: qHTS RealTime-Glo MT Cell Viability Assay in HepG2 cells - 24 hour (AID 1224867). Note: nearly all actives have a fitted effect of over 50% in size. An outline of the steps: (§1)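 Cell number in HepG2 cultures estimated from NanoLuc luminescence generated by metabolic reduction of a prosubstrate by living cells. The homogeneous, nonlytic format allowed repeated reads at 0, 8, 16, 24, 32 and 40 h of compound exposure.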
Assay [7] is described as follows: qHTS RealTime-Glo MT Cell Viability Assay in HEK293 cells - 32 hour (AID 1224868). For activity change, negative = cytotoxic: top concentration of the series differs between compounds. Note: nearly all actives have a fitted effect of over 50% in size. Note: potency is the fitted concentration of half-maximal effect. In outline:
(§2)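 Homogeneous bioluminescent viability format in HEK293 cells (600 cells/well). Following 5 h at 37 C/5% CO2, 23 nL compound was pintooled; the signal was measured repeatedly during 40 h incubation.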

Assay [8] is described as follows: A CellTox Green Cytotoxicity Assay to monitor cytotoxicity in HEK293 cells - 0 hour (AID 1224869). Note: nearly all actives have a fitted effect of over 50% in size. In outline: (§3)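 Homogeneous no-lysis format: HEK293 cell suspension mixed with CellTox Green reagent, seeded, incubated 5 h at 37 C/5% CO2, then dosed by pintool with compound in DMSO.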
A short description of assay [9]: qHTS RealTime-Glo MT Cell Viability Assay in HepG2 cells - 40 hour (AID 1224870). Note: nearly all actives have a fitted effect of over 50% in size. In outline: (§4)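 HepG2 cells (600/well) mixed with RealTime-Glo MT reagent, settled 5 h at 37 C/5% CO2 before compound addition. Nonlytic NanoLuc luminescence from viable-cell prosubstrate reduction read repeatedly during 40 h treatment at 37 C.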
A short description of assay [10]: A CellTox Green Cytotoxicity Assay to monitor cytotoxicity in HEK293 cells - 40 hour (AID 1224871). Note: nearly all actives have a fitted effect of over 45% in size. An outline of the steps:
as §3

A short description of assay [11]: qHTS RealTime-Glo MT Cell Viability Assay in HepG2 cells - 8 hour (AID 1224873). Note: nearly all actives have a fitted effect of over 55% in size. An outline of the steps:
as §4

The nature of assay [12]: qHTS RealTime-Glo MT Cell Viability Assay in HEK293 cells - 40 hour (AID 1224874). Note: nearly all actives have a fitted effect of over 50% in size. Note: potency is the fitted concentration of half-maximal effect. Particulars: RealTime-Glo luminescence; max response: stronger effect = lower value. In outline: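 Measured as luminescence from the same continuously cultured HEK293 wells at successive time points (0, 8, 16, 24, 32, 40 h) after compound addition. Reagent present from seeding; dosing at 5 h; incubation 37 C.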

Assay [13] can be described thus: A CellTox Green Cytotoxicity Assay to monitor cytotoxicity in HEK293 cells - 24 hour (AID 1224875). Note: series mostly up to about 77 µM; nearly all actives have a fitted effect of over 45% in size. An outline of the steps: as §3
Assay [14] in a line: A CellTox Green Cytotoxicity Assay to monitor cytotoxicity in HepG2 cells - 16 hour (AID 1224876). Note: nearly all actives have a fitted effect of over 45% in size. In outline:
(§5)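 Fluorescent DNA-binding dye, 600 HepG2 cells/well, 5 h preincubation then compound in DMSO; same plates read at 0–40 h, 37 C.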

Assay [15] can be described thus: qHTS RealTime-Glo MT Cell Viability Assay in HepG2 cells - 32 hour (AID 1224877). Note: nearly all actives have a fitted effect of over 55% in size. In outline:
as §1

Assay [16] can be described thus: A CellTox Green Cytotoxicity Assay to monitor cytotoxicity in HepG2 cells - 24 hour (AID 1224878). Note: nearly all actives have a fitted effect of over 45% in size. In outline:
as §5

Assay [17] in a line: qHTS RealTime-Glo MT Cell Viability Assay in HEK293 cells - 16 hour (AID 1224872). An outline of the steps: as §2
Assay [18] is described as follows: A CellTox Green Cytotoxicity Assay to monitor cytotoxicity in HepG2 cells - 40 hour (AID 1224879). Note: nearly all actives have a fitted effect of over 40% in size. Note: potency is the fitted concentration of half-maximal effect. An outline of the steps:
as §5

Several values for one entry are separate records, joined by “and”; a condition that tells them apart may be missing. Equal values may be shown once. Results filed as inconclusive are left out. Some structures have more than one record in an assay (separate samples or runs), and their calls can disagree. Activity calls are given as the source filed them. Unless noted, calls come from the whole dose curve; as a rule, active = well fitted curve in the direction sought with a large enough effect in the repeat runs; inconclusive = weak or mixed curves; inactive = no such curve, though single readings can be large; an effect the other way counts as inactive or inconclusive.
% is set by controls: 0 for no effect and ±100 for the full control effect.

Chain of Thyrotropin receptor (Homo sapiens) (P16473 whole entry, looked up): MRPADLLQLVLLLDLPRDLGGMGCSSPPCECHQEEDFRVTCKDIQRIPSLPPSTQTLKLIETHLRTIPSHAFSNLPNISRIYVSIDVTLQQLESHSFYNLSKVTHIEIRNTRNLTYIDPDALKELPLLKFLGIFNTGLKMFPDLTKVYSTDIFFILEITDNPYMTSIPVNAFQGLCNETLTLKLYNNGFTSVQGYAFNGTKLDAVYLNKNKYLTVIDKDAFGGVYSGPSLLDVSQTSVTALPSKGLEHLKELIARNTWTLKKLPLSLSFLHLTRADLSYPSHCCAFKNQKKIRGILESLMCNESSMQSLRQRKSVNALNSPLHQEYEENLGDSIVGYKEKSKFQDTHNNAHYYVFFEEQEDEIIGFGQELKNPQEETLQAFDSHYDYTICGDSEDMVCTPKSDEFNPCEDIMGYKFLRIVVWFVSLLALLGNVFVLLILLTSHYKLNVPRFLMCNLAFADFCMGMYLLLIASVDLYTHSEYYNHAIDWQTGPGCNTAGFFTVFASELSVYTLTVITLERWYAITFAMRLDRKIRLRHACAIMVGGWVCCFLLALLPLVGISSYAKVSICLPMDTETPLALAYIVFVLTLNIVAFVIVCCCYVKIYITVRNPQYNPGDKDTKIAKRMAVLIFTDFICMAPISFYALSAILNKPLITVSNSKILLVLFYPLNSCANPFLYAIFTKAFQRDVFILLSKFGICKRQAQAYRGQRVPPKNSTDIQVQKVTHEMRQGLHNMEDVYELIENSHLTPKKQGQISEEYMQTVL

For the molecule `Nc1nc(Cl)nc2c1ncn2[C@@H]1O[C@H](CO)[C@@H](O)[C@@H]1F`, the Potency entry in assay [1], in assay [2], in assay [5], in [6], in assay [8] and in assay [9] was “inactive” in each case. For the same molecule, the Potency entry in assay [10], in assay [11], in assay [13], in assay [14], in assay [15] and in [16] was “inactive” each time. For the same molecule, the Potency in [3] is 1.56 µM (active); in [7] it was 4.77 µM (active); in assay [12], 4.25 µM (active). Moreover, the result in [4] was inactive.
As to `CC(CCc1ccc2c(c1)OCO2)NN` (configuration not stated), the Potency entry in assay [1], in assay [2], in assay [3], in assay [5], in assay [6] and in assay [7] was “inactive” each time. For the same molecule, the Potency result in assay [9], in assay [10], in [17], in assay [11], in assay [13] and in assay [14] was “inactive” in each case. For the same molecule, the Potency result in [15], in assay [16] and in assay [18] was “inactive” in each case. For the same molecule, the molecule was classed as inactive in [4]. In assay [12], the max response was 6.86% (inactive).
For the molecule `Cn1c(=O)c2c(ncn2CC(=O)O)n(C)c1=O`, the Potency result in assay [1], in assay [2], in assay [3], in [5], in assay [6] and in [7] was “inactive” throughout. Further, the Potency result in assay [8], in assay [9], in assay [10], in [17], in [11] and in assay [13] was “inactive” in each case. Moreover, the Potency entry in assay [14], in assay [15], in [16] and in [18] was “inactive” in each case. Also, the result in [4] was inactive. For the same molecule, the max response in assay [12] is 1.42% (inactive).
For the molecule `CCCC(=O)O[C@]1(C(=O)COC(=O)CC)CC[C@H]2[C@@H]3CCC4=CC(=O)CC[C@]4(C)[C@H]3[C@@H](O)C[C@@]21C`, the activation in assay [1] was -3.04% [at 19 µM] (inactive); in assay [4], -2.77% [at 15.8 µM] (inactive). The activity change, negative = cytotoxicity was -1.64% [at 15.8 µM] (inactive) in assay [2], 1.02% [at 31.6 µM] (inactive) in assay [5], 1.66% [at 15.8 µM] (inactive) in assay [6] and 5.42% [at 15.8 µM] (inactive) in [17]. Further, the activation (H2AX phosphorylation) in [3] was -1.56% [at 31.6 µM] (inactive). For the same molecule, the activity change, negative = cytotoxic in [7] is -2.43% [at 15.8 µM] (inactive); in assay [9], -0.605% [at 15.8 µM] (inactive); in assay [15], 2.32% [at 15.8 µM] (inactive). The cytotoxicity increase in assay [10] is -16.6% [at 15.8 µM] (inactive); in assay [14], -6.66% [at 15.8 µM] (inactive); in assay [18], -7.71% [at 15.8 µM] (inactive). In addition, the viability change, negative = cytotoxic in [11] was 4.81% [at 15.8 µM] (inactive). Moreover, the max response in [12] was 4.99% (inactive). In addition, the cytotoxicity in [16] was -8.51% [at 15.8 µM] (inactive).
With `CC(=O)N(c1onc(C)c1C)S(=O)(=O)c1ccc(N)cc1`, the Potency entry in [1], in [2], in assay [3], in assay [5], in [6] and in assay [8] was “inactive” in each case. Moreover, the Potency result in assay [9], in assay [10], in assay [17], in [11], in assay [13] and in assay [14] was “inactive” throughout. The Potency result in assay [15], in [16] and in assay [18] was “inactive” each time. The molecule was called inactive in assay [4]. In [12], the max response is 4.86% (inactive).
Take `CCCCCCCC/C=C\CCCCCCCC(=O)OC`: the Potency result in assay [1], in [2], in assay [3], in assay [5], in [6] and in assay [9] was “inactive” throughout. Further, the Potency entry in assay [10], in assay [17], in assay [11], in [13], in assay [14] and in assay [15] was “inactive” in each case. Further, the Potency result in [16] and in [18] was “inactive” each time. Besides, in assay [4], the call was inactive. Further, the max response in assay [12] was 5.42% (inactive).
Turning to `Cc1oncc1C(=O)Nc1ccc(C(F)(F)F)cc1`, the Potency entry in assay [1], in assay [2], in [3], in assay [5], in assay [6] and in [7] was “inactive” throughout. Also, the Potency entry in assay [8], in assay [9], in assay [10], in assay [17], in [11] and in [13] was “inactive” each time. Further, the Potency entry in assay [14], in assay [15] and in assay [16] was “inactive” in each case. The max response in assay [12] is 8.36% (inactive) and -3.36% (inactive). Besides, the Potency in [18] was 54.9 µM (active) and inactive.
